Compound activity from PubChem.
PfHsp40 rescue: rescue of yeast from PfHsp40 toxicity, primary screen, S. cerevisiae, ATP luminescence; S. cerevisiae expressing PfHsp40, growth rescue; growth rescue, % at 12.5 µM; 340,000 tested, 0.68% active; AID 504582, 2011; in the data active = growth rescue above about 28%, passing the limit was not always enough; inconclusive = no clear call, values can overlap the other calls;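 note: yeast W303a lacking pdr1 and pdr3 grown in galactose medium; growth measured after three days at 30 °C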
Sa ugtP lethal: growth inhibition of ugtP-null S. aureus, primary screen, RN4220 ugtP deletion, OD600 | 16 h | growth inhibition, % (concentration not given with the values) | 330,000 tested, 0.54% active | AID 1259309, 2017; in the data active = growth inhibition above about 68%;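 note: plate controls were untreated wells for no effect and antibiotic for full effect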
Vc quorum ag: inducers of Vibrio cholerae quorum light production without autoinducers, primary screen, BH1578 luxS cqsA deficient, single point. V. cholerae BH1578 lux reporter, luminescence, 6 h. 350,000 tested, 0.16% active. AID 588436, 2011. activation, % at 18.7 µM; in the data active = activation mostly above about 9.7%, no sharp cut-off; inconclusive = no clear call, values can overlap the other calls; inactive = mostly below about 3.7%
Mtb hypoxia inh: PubChem AID 1159583. M. tuberculosis hypoxia-regulated fluorescent reporter, fluorescence. fluorescence inhibition, % (test concentration not listed). 300,000 tested, 0.1% active; in the data active = fluorescence inhibition mostly above about 23%, no sharp cut-off; inactive = mostly below about 17%
CCHF vOTU inh-1: CCHFV vOTU protease inhibitors, primary screen, biochemical, Pep-AMC substrate, fluorescence; Crimean-Congo hemorrhagic fever virus L polyprotein viral ovarian tumor (vOTU) protease …; inhibition, % at 11.5 µM; 370,000 tested, 0.55% active; AID 651958, 2012; note: 0% = vehicle wells with enzyme and 100% = no enzyme wells
RN4220 kill: growth inhibition of S. aureus RN4220, primary screen, OD600; 16 h; inhibition, % (test concentration not listed); 330,000 tested, 0.33% active; in the data active = inhibition above about 85%;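 note: plate controls were untreated cells for no effect and reference antibiotic for full effect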
CCHF vOTU inh-2: CCHFV vOTU protease inhibitors, confirmation, biochemical, Pep-AMC substrate, fluorescence. shares compounds with CCHF vOTU inh-1. Recombinant CCHFV vOTU. inhibition, % at 11.5 µM. 1,900 tested, 17% active. AID 686976, 2013
Active calls of the source: *; i = inactive; ? = inconclusive; / = no result shown. The list is not random: actives were taken first. Their share in the collection is about 1.7%. Cut-off read from the data, not from the text of the source, unless noted: active = inhibition above about 30%; inactive = the rest.

SMILES | PfHsp40 rescue | Sa ugtP lethal | Vc quorum ag | Mtb hypoxia inh | CCHF vOTU inh-1 | RN4220 kill | CCHF vOTU inh-2
NC(=O)C1CC2(CC(c3cccc(NC(=O)COc4ccc(Cl)cc4)c3)=NO2)CN1C(=O)c1ccc(Cl)cc1 (stereo not given) | / | 2 | / | -3 | / | 5 | /
CCCCN1C(=S)NC[C@@H]1c1ccccc1 | 0 | / | -1 | / | 33* | / | 4
Cc1cc(Cl)c(C)c(S(=O)(=O)Oc2ccccc2NC(=O)CCC(=O)O)c1Cl | 1 | -2 | 1 | 19 | 33* | 9 | -6
CC(=O)NCc1ccc(S(=O)(=O)NN=Cc2ccccc2)cc1 | / | 3 | / | -19 | / | 3 | /
CO[C@@H]1[C@@H](OC(N)=O)[C@@H](O)[C@H](Oc2ccc3c(O)c(NC(=O)c4ccc(O)c(CC=C(C)C)c4)c(=O)oc3c2C)OC1(C)C | / | / | -1 | / | -2 | / | /
COC(=O)[C@@]12C[C@@H](CC(=O)NCc3ccc(OC)c(OC)c3)C(=O)N(CCc3ccc(OC)c(OC)c3)C1=CCC(C)(C)C2 | / | / | / | / | 31* | / | -11
N#CCCN(C(=O)COC(=O)CCNS(=O)(=O)c1ccccc1)c1ccccc1 | -1 | 2 | i | -4 | 58* | 0 | 3
CCOc1ccc(S(=O)(=O)Nc2cc(SCC(=O)O)c(O)c3ccccc23)cc1 | 1 | -2 | -2 | 9 | 101* | 15 | 77*
CCC(=NCC1CCCO1)c1c(O)n(Cc2ccccc2)c(=O)[nH]c1=O (stereo not given) | -2 | 13 | i | 1 | 33* | 4 | -5
Cc1ccc2nc(N3CCOCC3)c(C=O)cc2c1 | -1 | -7 | i | 1 | 0 | 5 | /
CCN(CC)C(=O)[C@H]1C[C@H](CC(=O)NCc2cccc(C(F)(F)F)c2)C(=O)N2CCc3c([nH]c4ccc(Cl)cc34)[C@]12C | 2 | -30 | 1 | -11 | 32* | -2 | -3
CN(C(=O)c1ccc(NC(=O)Cc2cccc(NC(=O)C3CCN(C(=O)C4CCCCC4)CC3)c2)cc1)C1CC1 | 0 | / | -1 | / | 34* | / | -21
CCOC(=O)C1(Cc2cccc(OC)c2)CCN(Cc2cccc(O)c2)CC1 | 0 | / | -1 | / | 31* | / | -23
CCOC(=O)c1c(CN(C)C)n(C)c2c(O)c(N=NC(N)=O)c3ccc(Br)cc3c12 | 0 | 1 | -1 | 14 | 36* | 47 | 13
CCOC(=O)C=CC1CC(c2ccccc2)(c2ccccc2)CO1 (stereo not given) | / | 9 | / | 17 | / | 3 | /
COc1cc(/C=C(/C(=O)O)c2ccc(-c3ccccc3)cc2)cc(OC)c1OC | 1 | -5 | 0 | -6 | 12 | 12 | /
Cc1cc[n+](-c2[nH]c(=O)sc2/C=N/N=C(\[O-])c2ccncc2)cc1 | 0 | / | 7 | / | 31* | / | -18
CC[C@@H](C)[C@@H]1CN([C@@H](CN2CCC[C@H]2CN2C(N)=NC[C@@H]2Cc2ccccc2)C(C)C)C(=N)N1CCCC1CCCC1 | 2 | / | 5 | / | / | / | /
CCCN1CCC(=O)N(C(COc2ccccc2)CC(C)C)CC1 (stereo not given) | / | 0 | / | 7 | / | 3 | /
CCCCCCCCN1C(=O)[C@@H](CC(=O)NCCCOC)C[C@@]2(C(=O)OC)C1=C[C@H](C(C)C)O[C@@H]2C1CC1 | / | / | / | / | 17 | / | /
ON=C1CCC(=NO)c2nn(-c3ccccc3Cl)nc21 | / | 2 | / | 3 | / | 2 | /
N#C/C(=C\Nc1ccc2c(c1)OCCO2)c1nc2ccccc2[nH]1 | 1 | 7 | i | / | 32* | 1 | 3
Cc1ccc(-c2c3c(nc4sc(C(N)=O)c(N)c24)CCCC3)o1 | 10 | 30 | -1 | 11 | 7 | 3 | /
CCOc1cc(/C=N\O)cc(Cl)c1OCC | 4 | / | -1 | / | -6 | / | /
COc1cccc(C(=O)NN=Cc2ccc(OC3CSC3)cc2)c1 | / | 7 | / | -3 | / | 14 | /
SMILES | PfHsp40 rescue | Sa ugtP lethal | Vc quorum ag | Mtb hypoxia inh | CCHF vOTU inh-1 | RN4220 kill | CCHF vOTU inh-2
CC(C)(C)c1ccc(C=CC(=O)O)s1 | / | 1 | / | 1 | / | 9 | /
O=C(OC1CCCCC1)c1ccc(NC(=O)c2ccco2)cc1 | ? | 17 | 0 | / | 21 | 2 | /
Cc1ccc(SCc2c(C(=O)NN=Cc3ccccc3)nnn2-c2nonc2N)cc1 | / | 12 | / | -3 | / | 4 | /
O=C1Nc2ccc([N+](=O)[O-])cc2C1(O)N1CCCCCC1 (stereo not given) | -1 | 2 | 0 | 5 | 30* | 3 | -3
c1ccc(Cc2nn[nH]n2)cc1 | 1 | 2 | / | 7 | 10 | 10 | /
Cc1ccc2c(c1)C(=NOC(=O)c1ccc(F)cc1)CCS2 | / | -7 | / | -1 | / | 8 | /
CCCCC[C@@H](C)N1C[C@H](COCc2ccccc2)Oc2cc(N3CC[C@@H](O)C3)ccc2S1(=O)=O | / | / | / | / | 41* | / | 6
O=C(NN=Cc1ccccc1)c1ccc(OCc2ccccc2)cc1 | / | 7 | / | 9 | / | 3 | /
Cc1ccc(CNC(=O)CSc2nc(=O)n3ccc(C)cc3n2)cc1 | / | / | 0 | / | 40* | / | 5
NC(=O)c1sc2nc3c(c(-c4ccco4)c2c1N)CCC3 | 1 | 62 | 1 | 0 | 49* | 4 | 13
C/C(=C\C(=O)c1cccnc1)Nc1ccc(O)cc1 | 1 | -5 | 0 | -6 | 95* | -4 | -1
CCOc1cc(C=NNc2cc(C)nc3ccc(C)cc23)ccc1O | / | -12 | / | 1 | / | 4 | /
CCc1ccc(CN(C)C(=O)c2cc(COc3cc(C)c(Cl)c(C)c3)on2)nc1 | 6 | -7 | 0 | 6 | 30* | 0 | -6
CC(=O)c1c(C)oc2c1C(=O)c1ccccc1C2=O | 16 | 5 | -3 | 9 | 11 | 22 | /
Cc1oc2c(cc(NS(=O)(=O)c3ccc(F)cc3)c3ccccc32)c1C(=O)O | 0 | -11 | -1 | -10 | 30* | 2 | -10
C/C(=N/Nc1ccc(C(=O)O)cc1)c1ccc2c(c1)Nc1ccccc1S2 | 5 | -31 | i | 7 | 17 | -7 | /
O=S(=O)(Nc1cc(Sc2cccc3cccnc23)c(O)c2ccccc12)c1ccccc1 | / | / | / | / | 40* | / | -3
COc1ccc(C)cc1S(=O)(=O)N(CC(=O)Nc1ccc2c(c1)OCCO2)Cc1ccccc1 | 1 | 5 | 0 | 5 | / | 3 | /
CN(/N=C/C=C/c1ccccc1)c1cc(=O)n(C)c(=O)[nH]1 | 0 | / | -1 | / | 32* | / | 15
COc1cccc(CNS(=O)(=O)C=Cc2ccc(OC)c(OC)c2)c1 | / | 4 | / | 2 | / | 7 | /
C#CCOCCOCCOCCNc1nc(N2CCN(C(=O)CCCCCCCCCCNC(=O)C(CCC(=O)O)n3cc(CCCCCN)nn3)CC2)nc(N2CCN(C(=O)CCCCCCCCCCNC(=O)C(CCC(=O)O)n3cc(CCCCCN)nn3)CC2)n1 (stereo not given) | / | 2 | / | 6 | / | 3 | /
